Measurements as given in the supplement of paper PMC10849652.
The full data set covers some 8,800 targets. This sample favours those with a hit. About 0.5% of all pairs of compound and target were hits.

Columns and labels:
Assay in all cases: log2 fold change, soluble protein after heating vs DMSO (PISA); higher = thermal stabilisation; K562 lysate, 10 uM; active = over 0.2 and 3.5 SD of the protein, either way, in both replicates (recomputed)
lapatinib = compound: CS(=O)(=O)CCNCc1ccc(-c2ccc3ncnc(Nc4ccc(OCc5cccc(F)c5)c(Cl)c4)c3c2)o1 [lapatinib]
Method in brief: (§1)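 K562 pellets were dounce-homogenised in PBS pH 7.4 containing 1 mM MgCl2, and the crude extract, at 1 mg/mL protein, was exposed to 10 μM compound for 30 min. Aliquots were heated for 3 min across 48°C-58°C, pooled, brought to 0.5% NP-40 at 4°C and spun at 21,000xg for 90 min, with the supernatant taken as soluble protein. TMTpro 16plex LC-MS/MS with equalised channel sums quantified that protein. Values are log-two fold changes in thermal stability relative to solvent controls, taken from duplicates.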

crizotinib = compound: C[C@@H](Oc1cc(-c2cnn(C3CCNCC3)c2)cnc1N)c1c(Cl)ccc(F)c1Cl [crizotinib]
Method in brief: as §1

[1] = compound: C[C@H](C1=CC=C(C=C1)C(=O)NC2=C3C=CNC3=NC=C2)N
Method in brief: as §1

duvelisib = compound: C[C@H](Nc1ncnc2nc[nH]c12)c1cc2cccc(Cl)c2c(=O)n1-c1ccccc1 [duvelisib]
Method in brief: as §1

gandotinib = compound: Cc1cc(Nc2cc(CN3CCOCC3)c3nc(C)c(Cc4ccc(Cl)cc4F)n3n2)n[nH]1 [gandotinib]
Method in brief: as §1

tozasertib = compound: Cc1cc(Nc2cc(N3CCN(C)CC3)nc(Sc3ccc(NC(=O)C4CC4)cc3)n2)n[nH]1 [tozasertib]
Method in brief: as §1

doramapimod = compound: Cc1ccc(-n2nc(C(C)(C)C)cc2NC(=O)Nc2ccc(OCCN3CCOCC3)c3ccccc23)cc1 [doramapimod]
Method in brief: as §1

[2] = compound: Cc1cccc(CC(=O)N2CCc3c2ccc(-c2cn(C)c4ncnc(N)c24)c3F)n1
Method in brief: as §1

nilotinib = compound: Cc1cn(-c2cc(NC(=O)c3ccc(C)c(Nc4nccc(-c5cccnc5)n4)c3)cc(C(F)(F)F)c2)cn1 [nilotinib]
Method in brief: as §1

[3] = compound: Cc1nc(Nc2n[nH]c3c2CN(C(=O)N[C@H](CN(C)C)c2ccccc2)C3(C)C)c2sccc2n1
Method in brief: as §1

dasatinib = compound: Cc1nc(Nc2ncc(C(=O)Nc3c(C)cccc3Cl)s2)cc(N2CCN(CCO)CC2)n1 [dasatinib]
Method in brief: as §1

[4] = compound: Cc1ncc(-c2ccnc(Nc3ccc(S(C)(=O)=O)cc3)n2)n1C(C)C
Method in brief: as §1

[5] = compound: Cn1cc(-c2ccc3c(c2)CCN3C(=O)Cc2cccc(C(F)(F)F)c2)c2c(N)ncnc21
Method in brief: as §1

quisinostat = compound: Cn1cc(CNCC2CCN(c3ncc(C(=O)NO)cn3)CC2)c2ccccc21 [quisinostat]
Method in brief: as §1

tipifarnib = compound: Cn1cncc1[C@@](N)(c1ccc(Cl)cc1)c1ccc2c(c1)c(-c1cccc(Cl)c1)cc(=O)n2C [tipifarnib]
Method in brief: as §1

[6] = compound: NC(=O)Nc1cc(-c2cccc(F)c2)sc1C(=O)N[C@H]1CCCNC1
Method in brief: as §1

[7] = compound: NC(=O)c1cnc(N[C@@H]2CCCC[C@@H]2N)nc1Nc1cccc(-n2nccn2)c1
Method in brief: as §1

[8] = compound: NC1(c2ccc(-c3nc4ccn5c(=O)[nH]nc5c4cc3-c3ccccc3)cc2)CCC1
Method in brief: as §1

pictilisib = compound: CS(=O)(=O)N1CCN(Cc2cc3nc(-c4cccc5[nH]ncc45)nc(N4CCOCC4)c3s2)CC1 [pictilisib]
Method in brief: as §1

bafetinib = compound: Cc1ccc(NC(=O)c2ccc(CN3CC[C@H](N(C)C)C3)c(C(F)(F)F)c2)cc1Nc1nccc(-c2cncnc2)n1 [bafetinib]
Method in brief: as §1

Measured: log2 fold change

SATB2 (UniProt Q9UPW6)
UniProt Q9UPW6, sequence (Q9UPW6 whole entry, looked up): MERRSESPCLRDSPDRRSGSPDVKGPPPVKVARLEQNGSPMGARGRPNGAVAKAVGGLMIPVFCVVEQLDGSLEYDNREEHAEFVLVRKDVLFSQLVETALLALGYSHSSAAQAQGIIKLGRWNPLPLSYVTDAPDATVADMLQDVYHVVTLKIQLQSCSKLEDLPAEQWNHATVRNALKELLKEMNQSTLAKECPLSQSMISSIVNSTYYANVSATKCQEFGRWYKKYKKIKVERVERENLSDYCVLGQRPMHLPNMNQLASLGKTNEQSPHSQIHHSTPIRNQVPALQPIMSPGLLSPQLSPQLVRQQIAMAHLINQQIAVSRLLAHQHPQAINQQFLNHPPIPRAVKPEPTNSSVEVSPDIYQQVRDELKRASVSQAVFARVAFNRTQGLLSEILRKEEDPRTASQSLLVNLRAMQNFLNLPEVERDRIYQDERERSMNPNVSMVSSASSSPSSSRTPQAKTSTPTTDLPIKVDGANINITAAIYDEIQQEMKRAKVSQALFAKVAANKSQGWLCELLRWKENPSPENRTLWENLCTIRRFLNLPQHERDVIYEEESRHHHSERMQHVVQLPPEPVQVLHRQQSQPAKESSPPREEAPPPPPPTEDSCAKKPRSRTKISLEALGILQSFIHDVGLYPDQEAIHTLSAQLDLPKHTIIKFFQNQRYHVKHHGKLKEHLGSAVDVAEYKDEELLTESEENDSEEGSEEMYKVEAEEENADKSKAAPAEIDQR
inactive: lapatinib -0.009 | crizotinib 0.009 | [1] 0.042 | duvelisib 0.03 | gandotinib -0.039 | tozasertib -0.008 | doramapimod 0.002 | [2] -0.008 | nilotinib -0.08 | [3] -0.02 | dasatinib 0.041 | [4] -0.005 | [5] 0.013 | quisinostat -0.06 | tipifarnib 0.009 | [6] 0.018 | [7] 0.031 | [8] 0

RUFY2 isoform 1 (UniProt Q8WXA3)
UniProt Q8WXA3, sequence (Q8WXA3 whole entry, looked up): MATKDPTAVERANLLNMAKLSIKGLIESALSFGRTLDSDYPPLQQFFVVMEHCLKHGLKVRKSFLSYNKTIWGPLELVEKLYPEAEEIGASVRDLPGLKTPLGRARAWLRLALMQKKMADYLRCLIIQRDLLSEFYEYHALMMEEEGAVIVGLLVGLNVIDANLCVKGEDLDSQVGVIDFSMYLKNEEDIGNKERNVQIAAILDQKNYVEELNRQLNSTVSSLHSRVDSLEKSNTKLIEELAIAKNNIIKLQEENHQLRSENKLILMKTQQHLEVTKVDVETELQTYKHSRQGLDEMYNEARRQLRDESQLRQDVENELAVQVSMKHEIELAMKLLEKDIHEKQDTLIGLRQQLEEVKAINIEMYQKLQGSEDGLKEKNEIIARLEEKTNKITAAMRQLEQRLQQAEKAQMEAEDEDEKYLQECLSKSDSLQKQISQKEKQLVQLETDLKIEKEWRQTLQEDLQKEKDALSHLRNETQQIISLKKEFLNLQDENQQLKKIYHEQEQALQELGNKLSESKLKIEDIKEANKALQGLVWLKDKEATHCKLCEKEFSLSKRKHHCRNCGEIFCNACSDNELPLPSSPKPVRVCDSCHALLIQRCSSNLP
inactive: crizotinib -0.015 | [1] 0.116 | gandotinib 0.072 | tozasertib 0.131 | doramapimod -0.136 | bafetinib 0.177 | [2] -0.099 | nilotinib -0.006 | [3] 0.02 | [4] 0.119 | quisinostat 0.047 | tipifarnib 0.177 | [6] 0.007
active: pictilisib -0.533

RMI2 (UniProt Q96E14)
UniProt Q96E14, sequence (Q96E14 whole entry, looked up): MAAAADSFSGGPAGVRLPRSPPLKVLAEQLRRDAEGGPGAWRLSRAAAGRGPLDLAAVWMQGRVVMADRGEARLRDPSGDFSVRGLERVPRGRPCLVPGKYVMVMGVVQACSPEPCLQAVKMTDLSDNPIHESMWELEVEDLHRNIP
inactive: crizotinib 0.005 | duvelisib 0.013 | tozasertib -0.068 | doramapimod -0.012 | dasatinib -0.049 | [5] -0.044 | quisinostat -0.051 | [6] 0.021 | [8] 0.082

RNASEH2B, A0A1B0GUE7
inactive: lapatinib -0.128 | nilotinib -0.01 | [3] 0.037 | [4] 0.211 | tipifarnib 0.067 | [7] 0.035

ROBO2 isoform 3 (UniProt Q9HCK4)
UniProt Q9HCK4, sequence (Q9HCK4 whole entry, looked up): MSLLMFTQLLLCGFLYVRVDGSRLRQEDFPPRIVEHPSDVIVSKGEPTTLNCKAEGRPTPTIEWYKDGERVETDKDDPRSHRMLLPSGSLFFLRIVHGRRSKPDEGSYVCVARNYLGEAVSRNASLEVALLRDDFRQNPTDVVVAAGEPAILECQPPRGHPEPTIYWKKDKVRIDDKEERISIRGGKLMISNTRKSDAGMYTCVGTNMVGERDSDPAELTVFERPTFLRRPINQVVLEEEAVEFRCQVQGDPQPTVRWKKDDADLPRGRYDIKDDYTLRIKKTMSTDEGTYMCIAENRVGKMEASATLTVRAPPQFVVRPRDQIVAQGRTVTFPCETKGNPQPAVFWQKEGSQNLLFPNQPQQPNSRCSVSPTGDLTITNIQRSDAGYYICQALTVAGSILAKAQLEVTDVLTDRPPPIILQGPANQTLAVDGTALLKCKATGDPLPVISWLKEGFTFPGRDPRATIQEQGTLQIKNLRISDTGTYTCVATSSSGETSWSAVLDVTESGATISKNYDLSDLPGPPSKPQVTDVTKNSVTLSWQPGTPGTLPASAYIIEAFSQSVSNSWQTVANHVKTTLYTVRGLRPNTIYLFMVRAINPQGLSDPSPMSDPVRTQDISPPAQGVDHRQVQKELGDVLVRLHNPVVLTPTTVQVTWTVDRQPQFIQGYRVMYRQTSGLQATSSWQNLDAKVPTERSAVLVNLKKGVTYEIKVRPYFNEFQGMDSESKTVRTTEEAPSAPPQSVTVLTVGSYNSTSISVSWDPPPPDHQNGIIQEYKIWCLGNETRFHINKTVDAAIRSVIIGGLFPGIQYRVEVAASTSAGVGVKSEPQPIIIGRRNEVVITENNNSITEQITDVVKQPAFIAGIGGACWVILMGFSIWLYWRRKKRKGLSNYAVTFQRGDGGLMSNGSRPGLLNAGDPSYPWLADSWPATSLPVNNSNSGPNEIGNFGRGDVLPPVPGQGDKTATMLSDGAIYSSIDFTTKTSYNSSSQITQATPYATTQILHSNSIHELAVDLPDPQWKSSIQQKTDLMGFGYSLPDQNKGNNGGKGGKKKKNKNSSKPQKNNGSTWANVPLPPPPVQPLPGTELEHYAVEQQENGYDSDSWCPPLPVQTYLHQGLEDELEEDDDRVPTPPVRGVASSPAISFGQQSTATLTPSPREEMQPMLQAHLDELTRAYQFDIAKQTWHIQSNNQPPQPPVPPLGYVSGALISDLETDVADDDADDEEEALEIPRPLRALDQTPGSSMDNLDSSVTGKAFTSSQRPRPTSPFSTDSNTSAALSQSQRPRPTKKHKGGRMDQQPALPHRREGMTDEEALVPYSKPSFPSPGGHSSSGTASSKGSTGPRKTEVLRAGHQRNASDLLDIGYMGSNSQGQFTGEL
inactive: lapatinib 0.02 | crizotinib -0.039 | doramapimod 0.019 | quisinostat 0.052 | [6] 0.009 | [7] 0.043 | [8] 0.005

RFNG (UniProt Q9Y644)
UniProt Q9Y644, sequence (Q9Y644 whole entry, looked up): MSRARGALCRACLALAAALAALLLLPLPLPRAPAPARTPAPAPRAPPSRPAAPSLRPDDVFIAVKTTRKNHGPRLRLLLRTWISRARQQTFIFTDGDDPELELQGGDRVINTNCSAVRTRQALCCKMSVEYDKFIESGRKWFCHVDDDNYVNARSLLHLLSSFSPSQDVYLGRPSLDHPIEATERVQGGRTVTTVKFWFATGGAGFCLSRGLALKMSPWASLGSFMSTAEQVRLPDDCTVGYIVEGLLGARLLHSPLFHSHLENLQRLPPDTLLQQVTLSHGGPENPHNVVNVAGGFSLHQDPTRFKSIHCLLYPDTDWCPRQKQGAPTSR
inactive: nilotinib 0.184 | [3] 0.054 | [4] -0.078 | tipifarnib -0.048
